According to PubChem BioAssay AID652057 (Broad Institute, 2013):
The campaign covered roughly 1,400 compounds. About 1,000 (71%) were called active. The rule behind the calls is not given here. So high a share suggests a set chosen from earlier hits. Only a sample is shown. Results with a measured potency or affinity are listed apart.

Test: inhibitors of HIV Env-driven cell fusion, dose response, cherry-pick (AID 652057)
Conditions: HeLa-JRFL Env/CEM21 cell fusion, luciferase; series mostly up to 35 µM

Activity change, negative = inhibition, inactive:
O=C(Nc1ccc(F)cc1)Nc1ccc2c(c1)[C@H]1C[C@@H](CC(=O)N3CCCCC3)O[C@H](CO)[C@H]1O2
CO[C@@H]1CN(C)C(=O)c2cc(NC(=O)Nc3ccc(Cl)cc3)ccc2OC[C@H](C)N(C)C[C@H]1C
CCOc1ccccc1C(=O)NCC(=O)NNC(=O)CN(C)S(=O)(=O)c1ccc(Cl)cc1
COc1cccc(S(=O)(=O)N[C@H]2CC[C@H](CC(=O)NCc3ccncc3)O[C@@H]2CO)c1
CCOC(=O)CN1CCCc2nc(C)c(C)cc21
C[C@@H]1CN([C@@H](C)CO)S(=O)(=O)c2ccc(-c3ccccc3)cc2O[C@H]1CN(C)S(C)(=O)=O
CO[C@H]1CN(C)C(=O)c2cc(NC(=O)c3ccc(F)cc3)ccc2OC[C@H](C)N(C(=O)CN(C)C)C[C@@H]1C
CC(CCc1ccco1)NC(=O)CCc1nnc2ccc(NCc3ccccc3Cl)nn12 (stereo unspecified)
C[C@@H]1CN([C@@H](C)CO)C(=O)Cc2cc(NC(=O)NC3CCCCC3)ccc2O[C@@H]1CN(C)S(=O)(=O)c1ccc(Cl)cc1
CC1CCCC(C)N1CCCNC(=O)c1nn(C)c2c1CSc1ccccc1-2 (stereo unspecified)
CCOc1ccc(NC2c3ccccc3C(=O)N2Cc2ccco2)cc1 (stereo unspecified)
Cn1c(=O)oc2cc(S(=O)(=O)NCc3ccncc3)ccc21
O=C(C[C@@H]1C[C@H]2c3cc(NC(=O)C4CCOCC4)ccc3O[C@H]2[C@H](CO)O1)NCc1ccccc1F
CC(C)NC(=O)Nc1ccc2c(c1)C(=O)N([C@@H](C)CO)C[C@H](C)[C@H](CN(C)C(=O)Nc1ccc(F)cc1)O2
Cc1noc(C)c1NC(=O)N(C)C[C@H]1OCCCC[C@H](C)Oc2ccc(NC(=O)c3ccccc3)cc2C(=O)N([C@H](C)CO)C[C@@H]1C
COc1ccc(S(=O)(=O)n2ccc(-c3ccc(OCCN(C)c4ccccn4)cc3)n2)cc1
COc1ccccc1OCC(=O)c1[nH]c(C)c(C(C)=O)c1C
O=C(c1ccccc1)N1CCC(c2nc(-c3ccc(S(=O)(=O)NCC4CCCO4)cc3)no2)CC1 (stereo unspecified)
C[C@@H]1CN([C@H](C)CO)C(=O)c2c(c3ccccc3n2C)-c2ccccc2CO[C@@H]1CN(C)S(=O)(=O)c1cccc(F)c1
C[C@@H]1CN([C@@H](C)CO)C(=O)c2cccc(NC(=O)c3ccc(-c4nccs4)cc3)c2O[C@H]1CN(C)CC1CC1
CCn1ncc(C2=NOC(C(=O)Nc3ccc(C)cc3)C2)c1C (stereo unspecified)
C[C@H]1CN([C@@H](C)CO)C(=O)Cc2cc(N(C)C)ccc2O[C@H]1CN(C)CC1CC1
Cc1ccc2c(c1)C(=C(C#N)C#N)CCN2
O=C(Nc1ccc(N2CCN(C(=O)c3ccccc3)CC2)c(Cl)c1)c1cccnc1
CCCNC(=O)C[C@@H]1C[C@@H]2c3cc(NC(=O)Cc4ccncc4)ccc3O[C@@H]2[C@@H](CO)O1
C[C@H](CO)N1C[C@H](C)[C@@H](CN(C)C(=O)NC2CCCCC2)Oc2c(cccc2N(C)C)C1=O
CCCNC(=O)C[C@@H]1C[C@H]2c3cc(NC(=O)c4cccnc4)ccc3O[C@H]2[C@H](CO)O1
C[C@@H]1CN([C@@H](C)CO)C(=O)c2cc(NC(=O)c3ccccc3)ccc2O[C@@H](C)CCCCO[C@H]1CN(C)Cc1ccc(C(=O)O)cc1
COc1ccc(CN(C)C[C@@H]2Oc3ccc(NC(=O)Nc4ccc(OC)cc4)cc3C(=O)N([C@H](C)CO)C[C@@H]2C)cc1
C[C@@H]1CCCCO[C@H](CN(C)C)[C@H](C)CN([C@@H](C)CO)C(=O)c2cc(NS(=O)(=O)c3cn(C)cn3)ccc2O1
CNC[C@H]1Oc2c(NC(=O)Nc3ccc(C(F)(F)F)cc3)cccc2C(=O)N([C@@H](C)CO)C[C@H]1C
O=C(N[C@@H]1CC[C@H](CCNS(=O)(=O)c2ccc(F)cc2)O[C@@H]1CO)C1CC1
O=C(COC(=O)c1cc(S(=O)(=O)N2CCOCC2)ccc1O)NCc1ccc2c(c1)OCO2
CC(C)CNS(=O)(=O)c1ccc(CCC(=O)N2CCN(Cc3ccc4c(c3)OCO4)CC2)cc1
C[C@H]1NC(=O)[C@@]2(C)[C@H](c3ccccc3)[C@H]3COc4ccccc4[C@@H]3N2C1=O
COCC(=O)N1C[C@@H](C)[C@H](OC)CN(C)C(=O)c2ccc(NC(=O)c3ccc(OC)cc3)cc2OC[C@@H]1C
Nc1c(S(=O)(=O)c2ccccc2)cnc2c(-c3ccc(F)cc3)cnn12
Cc1cc(Cl)ccc1OCC(=O)NNC(=O)C1CSC2(C)CCC(=O)N12 (stereo unspecified)
O=C(Nc1cccc(F)c1)c1cc(S(=O)(=O)N2CCC(C(=O)O)CC2)ccc1F
CCc1cc2c(NCc3ccco3)ncnc2s1
Nc1nc2c(ncn2[C@@H]2O[C@H](C(=O)NCC(c3ccccc3)c3ccccc3)[C@@H](O)[C@H]2O)c(=O)[nH]1
Nc1ncn([C@H]2C[C@H](O)[C@@H](CO)O2)c(=O)n1
N#C[C@H]1[C@@H](c2ccccc2/C=C/c2ccccc2)[C@@H](CO)N1S(=O)(=O)c1cccc(F)c1
O=C(Nc1ccc(CN2CCS(=O)(=O)CC2)cc1)c1ccc(C(F)(F)F)cc1
Cc1ccc(-n2nnnc2-c2cnn(-c3ccc(F)cc3)c2C(F)(F)F)cc1
Cc1cccc(C)c1NC(=O)CCCSc1nnc(-c2ccc(Cl)cc2)n1-c1ccccc1
Cn1c(SCc2nc(-c3ccc(Cl)cc3)no2)nnc1-c1cccs1
COc1ccc(-c2c(C)nn3c(C(F)(F)F)cc(C)nc23)cc1
O=C(CN1CCN(Cc2ccc(Cl)cc2)C1=O)NCCCN1CCN(c2ccc(F)cc2)CC1
C[C@H]1CN([C@@H](C)CO)C(=O)c2cccc(NC(=O)C3CCCCC3)c2O[C@H]1CN(C)S(C)(=O)=O
COCC(=O)N(C)C[C@H]1Oc2ncc(Br)cc2C(=O)N([C@H](C)CO)C[C@H]1C
CCCNC(=O)N1[C@H](C#N)[C@H](c2ccc(-c3ccc(C(=O)N(C)C)cc3)cc2)[C@@H]1CO
COc1ccccc1C#Cc1ccc([C@H]2[C@H](C#N)N(C(=O)C3CCCC3)[C@H]2CO)cc1
N#C[C@@H]1[C@H](c2ccc(-c3cccc(F)c3)cc2)[C@H](CO)N1C(=O)c1cccnc1
CCCNC(=O)N1[C@H](C#N)[C@H](c2ccc(-c3cccc(OC)c3)cc2)[C@@H]1CO
O=S(=O)(NCC[C@@H]1CC[C@@H](NS(=O)(=O)c2ccccc2Cl)[C@H](CO)O1)c1ccc(Cl)cc1
O=S(=O)(NCC[C@H]1CC[C@H](NS(=O)(=O)c2ccccc2Cl)[C@H](CO)O1)c1ccc(Cl)cc1
COc1ccc(OCC(=O)Nc2cc(-c3nn(C)c(=O)c4ccccc34)ccc2OC)cc1
COc1ccc(-c2nn(C)c(=O)c3ccccc23)cc1NC(=O)COc1ccccc1
COc1ccc(NS(=O)(=O)c2ccc3c(c2)OCCO3)cc1OC
COc1ccc(N2CCn3c2nc2c3c(=O)n(CCCc3ccccc3)c(=O)n2C)c(OC)c1
CCOC(=O)C(C)Oc1cccc2c(=O)n(CC(=O)NCCc3ccc(OC)c(OC)c3)ccc12 (stereo unspecified)
O=C(CCN1CCCCC1)N[C@H]1CC[C@H](CCn2cc(-c3ccccc3)nn2)O[C@@H]1CO
O=C(Cc1ccncc1)N[C@H]1CC[C@@H](CCn2cc(-c3ccccc3F)nn2)O[C@@H]1CO
COc1ccc(-c2cn(CC[C@H]3CC[C@H](NS(=O)(=O)c4ccccc4C)[C@H](CO)O3)nn2)cc1
O=C(CCN1CCCCC1)N[C@@H]1CC[C@@H](CCn2cc(-c3ccccc3)nn2)O[C@@H]1CO
Cc1ccc(C2CC(=O)c3cnc(N4CCc5ccccc5C4)nc3C2)cc1 (stereo unspecified)
COc1ccccc1N/C(N)=N/c1nc(CSc2ccc(C)cc2)cc(=O)[nH]1
COc1ccc(NC(=O)C2(C)CCN2Cc2ccccc2OC(F)F)cc1OC (stereo unspecified)
CCCc1cc(C(=O)NCc2ccc(OC)cc2)no1
CCCCCCCCCCn1c2c(c(=N)c3c1CCC3)CCC2
C[C@H](CO)N1C[C@H](C)[C@@H](CN(C)CC2CC2)Oc2ccc(NS(C)(=O)=O)cc2CC1=O
C[C@@H]1CN([C@@H](C)CO)C(=O)c2cc(NC(=O)c3ccncc3)ccc2O[C@@H]1CN(C)Cc1ccncc1
C[C@@H]1CN([C@@H](C)CO)C(=O)c2cc(NC(=O)c3ccncc3)ccc2O[C@H]1CN(C)Cc1ccncc1
C[C@H](CO)N1C[C@H](C)[C@H](CN(C)Cc2ccccc2)Oc2c(NC(=O)Nc3ccc4c(c3)OCO4)cccc2C1=O
COc1ccc(NC(=O)CN2CCC(C(N)=O)(N3CCCCC3)CC2)cc1
CCc1ccc(C(=O)CN2C(=O)NC(C)(c3ccc(C)cc3)C2=O)cc1 (stereo unspecified)
C=CC[n+]1c(-c2ccc(OC)c(OC)c2)csc1NNC(=O)Nc1ccccc1
CC(=O)c1ccc([C@H]2C[C@@]34CN(C(=O)OC(C)(C)C)S(=O)(=O)[C@H]3C[C@H]2O4)cc1
CO[C@@H]1CN(C)C(=O)c2cc(NS(=O)(=O)c3ccc(C)cc3)ccc2OC[C@H](C)N(C(=O)NC(C)C)C[C@@H]1C
O=C(C[C@@H]1C[C@H]2c3cc(NC(=O)C4CCC4)ccc3O[C@H]2[C@H](CO)O1)NCC(F)(F)F
